Results from the OligoGym collection.

What follows are sequences tested against TULP4 (assay: pooled miR-30 sensor sort-seq; sequence = guide strand). Settings: shRNA.
Further: reference of the scale not given here.

Sequence	sensor-assay potency score (higher = more potent)
TTGAAATTTATCCTCTGTGGAG	-0.662
TAAATTAATATAGTCCATGGAA	-0.711
AACATTGTAGAACTTGACCATG	-1.37
TTAAAGTCACTCAAAGTCCTAG	0.213
TTTTATAGATTACTGCACCGAG	0.0761

Each sequence was assayed against TUSC2 in the same assay as above. Settings: shRNA.

Sequence	sensor-assay potency score (higher = more potent)
TGTCTCCTCATAGAACTCGTGA	-0.468
AAGCTTGCTCAGCTCCTGCTGC	-0.817
TCATCATAGAACATAGAGCCGC	-0.771
AATCAGATTCTTATGCACTCGC	0.0606
TCTTGGTGACGATTGTCTCCTC	-0.566
TCTCCTCATAGAACTCGTGAGC	-1.05
TCCTCATCATAGAACATAGAGC	-1.99
TCATAGAACATAGAGCCGCGGC	-0.488
TTCTTGGTGACGATTGTCTCCT	-0.377
TTGGTGACGATTGTCTCCTCAT	0.0125
ATTCTTATGCACTCGCCTCAGC	-1.06
TAGAACATAGAGCCGCGGCGCG	-1.07

Each sequence was assayed against TUT1 in the same assay as above. Settings: shRNA.

Sequence	sensor-assay potency score (higher = more potent)
TCTAGCAGTGGTGAAGCTGGAG	-0.366
TTTGGACTCGATACACCCCAGG	-0.836
TTGGGGTCTCTGCTAGTTCCGA	-1.32
TAGTTCTACCAGGTGCCGGTGC	-0.799
TTGTCCATGACAACACTGGCCA	-0.399
TGACAGAACTTGACCACAGGGC	0.248
TACTGAGGGAGACATCACCGTG	-1.54
TTCTCGCAGCTCGTAGTTCTAC	-0.83
TCCTTGTCCATGACAACACTGG	-1.19
TAGGAAGTACTCAGAGAGCTGA	0.227
AAACACACTTCGAAGTCCCTGG	0.0034
TCGTAGTTCTACCAGGTGCCGG	-1.53

Each sequence was assayed against TXLNG in the same assay as above. Settings: shRNA.

Sequence	sensor-assay potency score (higher = more potent)
ATTTGCTTCTGAACACTCCTGC	0.776
TTTCTTTGTCATCTTTTCCATT	-0.923
TTCTCATTGAGCTCATTCCTTT	-0.993
TTCGATGAGCTTCTTTAGCTTC	-0.258
TTCTTCTTCCTCTCGTGCCTGC	-0.0706
TTCTCTGTTATAAAGTCACTGC	-0.298
TTAAACTATTCAAAACTGCTAA	-0.454
TAACGTCTTATTGTGACGCTGA	0.553
TTGCACTCTGAATCTTGCTGAC	0.000943
TTTAGTTGTACTTCCTGCTGTT	0.906
TTTTAGTTGTACTTCCTGCTGT	0.554
